Screening data deposited in PubChem by Broad Institute.
CD40 NFkB inh = CD40 pathway inhibition in BL2 cells. BL2 NF-kB luciferase reporter, CD40L-induced, 4 h. inhibition, % at 10 µM. actives 0.94% (n = 83,000). AID 1053188;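 active = mean inhibition of at least 50% with a set share of replicates also reaching that level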;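 note: 0% = neutral control wells and 100% = IKK inhibitor VII at 50 µM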
Numbers without * were called inactive; [ ] = dose if it differs, or a comment. Many of the other results were omitted from the sample, so hits are more common in it than they were.

`COCC(=O)N1C[C@H](C)[C@@H](OC)CN(C)C(=O)c2ccc(NC(=O)Nc3cccc(F)c3)cc2OC[C@H]1C` gave CD40 NFkB inh 2[25 µM].
Screening CC[n+]1c(C)sc2cc(C)ccc21 returned CD40 NFkB inh 56*.
`COc1ccc(C(=O)Nc2nnc(S(=O)(=O)Cc3ccccc3)s2)cc1` gave CD40 NFkB inh 6.
Screening CCOC(=O)c1cc2c(ccn2C)n1Cc1ccc(C#N)cc1 returned CD40 NFkB inh 55*.
`COc1ccccc1C#Cc1ccc([C@@H]2[C@@H](C#N)N(C(=O)C3CCC3)[C@H]2CO)cc1` gave CD40 NFkB inh -4[25 µM].
For COc1cccc(/C=N/Nc2ccc(C(=O)O)cc2)c1O the results were CD40 NFkB inh 96*.
For C[C@H]1CN([C@@H](C)CO)C(=O)c2ccccc2-c2ccccc2CO[C@@H]1CN(C)S(=O)(=O)c1ccccc1 the results were CD40 NFkB inh 3.
For O=S(=O)(c1cccc2cccnc12)N1CCN(c2ccccc2)CC1 the results were CD40 NFkB inh 6.
For COc1ccc(C2C(=O)c3ccccc3C2=O)cc1 the results were CD40 NFkB inh -9.
O=C(C[C@@H]1C[C@H]2c3cc(NC(=O)c4ccc5c(c4)OCO5)ccc3O[C@H]2[C@@H](CO)O1)NC1CCCCC1 was read as CD40 NFkB inh -1[25 µM].
For COc1ccc(C2NC(C(=O)O)Cc3c2[nH]c2ccccc32)cc1OC (stereo unspecified) the results were CD40 NFkB inh -14.
`CNC[C@H]1Oc2ccc(N)cc2CC(=O)N(C)C[C@@H]1C` gave CD40 NFkB inh -8.
Screening Cc1cc(Nc2cccc([N+](=O)[O-])c2)n2c(nc3ccccc32)c1C#N returned CD40 NFkB inh 78*.
CC(=O)Nc1ccc2c(c1)C(=O)N(C)C[C@@H](C)[C@H](CN(C)C)O2 was read as CD40 NFkB inh -6.
Screening COc1cccc(S(=O)(=O)N2CCCCN3[C@H](C2)[C@H](c2ccc(C#CCC(C)C)cc2)[C@@H]3CO)c1 returned CD40 NFkB inh 7[25 µM].
For Cc1ccc(CNC(=O)CCS(=O)(=O)c2ccc(C)cc2)cc1 the results were CD40 NFkB inh 2.
Screening Cc1cc(C)c2nc(C(F)(F)F)c(C#N)c(N)c2c1 returned CD40 NFkB inh 20.
`COc1ccc2c3c([nH]c2c1)[C@H](CO)N(C(=O)Nc1ccc(F)cc1)CC31CN(S(=O)(=O)c2ccc(C)cc2)C1` gave CD40 NFkB inh 18[25 µM].
C[C@H]1CN([C@@H](C)CO)C(=O)c2ccccc2-c2ccccc2CO[C@@H]1CN(C)C(=O)c1ccccc1 was read as CD40 NFkB inh -5.
For COC(=O)c1ccccc1NC(=O)COC(=O)/C=C/c1cccs1 the results were CD40 NFkB inh 10.
For c1ccc(-c2cccc(-c3ccccn3)n2)nc1 the results were CD40 NFkB inh 10.
`Cc1cccnc1NC(=O)c1ccc2c(c1)OCCO2` gave CD40 NFkB inh -30.
C[C@H](CO)N1C[C@H](C)[C@@H](CN(C)Cc2cccc(C(F)(F)F)c2)OCc2ccccc2-c2c(n(C)c3ccccc23)C1=O was read as CD40 NFkB inh 73*[25 µM].
`CO[C@@H](CN(C)Cc1ccc2c(c1)OCO2)[C@@H](C)CN(C(=O)Nc1ccc(F)cc1)[C@H](C)CO` gave CD40 NFkB inh -1[25 µM].
`O=C(C1CCOCC1)N1CC(=O)N2[C@H](CO)[C@H](c3ccc(C#CC4CCCC4)cc3)[C@H]2C1` gave CD40 NFkB inh 10.
`Cc1ccccc1OCC(=O)Nc1cccc(C(=O)O)c1` gave CD40 NFkB inh 91*.
Screening COc1ccc2c3c([nH]c2c1)[C@H](CO)N(Cc1ccncc1)CC31CN(Cc2ccc(-c3ccccn3)cc2)C1 returned CD40 NFkB inh -2[25 µM].
COc1ccc(S(=O)(=O)Nc2ccc3c(c2)C(=O)N([C@H](C)CO)C[C@@H](C)[C@H](CN(C)Cc2ccc(C(F)(F)F)cc2)OCCCC[C@H](C)O3)cc1 was read as CD40 NFkB inh 26[25 µM].
Clc1ccc(C[n+]2cc(-c3ccccc3)n3c2CCCCC3)c(Cl)c1 was read as CD40 NFkB inh 65*.
`COc1ccc(C[C@H]2CCc3cnnn3COCCNC2=O)cc1` gave CD40 NFkB inh 4[25 µM].
`CCCNC(=O)N1[C@H](C#N)[C@H](c2ccc(C3=CCCCC3)cc2)[C@@H]1CO` gave CD40 NFkB inh 61*[25 µM].
Cc1cccnc1NCc1ccc(O)c2ncccc12 was read as CD40 NFkB inh 59*.
`CCOC(=O)c1cn2nc(N3CCCC3)ccc2n1` gave CD40 NFkB inh -2.
`CC(=O)N(C)C[C@@H]1Oc2ccc(N)cc2CC(=O)N(C)C[C@@H]1C` gave CD40 NFkB inh 3.
Screening O=C(Nc1ccccc1F)N1C[C@@H]2N[C@H](C1)C2c1ccc(/C=C/c2ccccc2)cc1 (stereo partly specified) returned CD40 NFkB inh 53*.
For Cc1noc(C)c1S(=O)(=O)N(C)C[C@@H]1OCc2ccccc2-c2c(n(C)c3ccccc23)C(=O)N([C@H](C)CO)C[C@H]1C the results were CD40 NFkB inh 45[25 µM].
For C[C@@H](O)C#Cc1cnc2c(c1)C(=O)N([C@@H](C)CO)C[C@H](C)[C@@H](CN(C)Cc1cccc(C(=O)O)c1)O2 the results were CD40 NFkB inh 1[25 µM].
O=C(C[C@H]1C[C@@H]2c3cc(NC(=O)C4CCOCC4)ccc3O[C@@H]2[C@@H](CO)O1)NC1CCCC1 was read as CD40 NFkB inh 2.
COC(=O)C1=C(C(=O)OC)C(C(=O)OC)C(C(=O)OC)C(C(=O)OC)(C(=O)OC)C(C(=O)OC)=C1C(=O)OC (stereo unspecified) was read as CD40 NFkB inh 75*.
O=[N+]([O-])c1ccc(C=CC=Cc2ccccc2)cc1 was read as CD40 NFkB inh 3.
Screening CN1C(=O)c2cc(NS(=O)(=O)c3cccc(F)c3)ccc2OC[C@H]2O[C@H](CC(=O)NCCN3CCCCC3)CC[C@@H]21 returned CD40 NFkB inh -18[25 µM].
Screening OC[C@H]1Nc2ccc(C#Cc3ccc(F)cc3)cc2[C@@H]2[C@H]1CCN2Cc1ccc2c(c1)OCO2 returned CD40 NFkB inh 6[25 µM].
Screening C[C@@H]1CN([C@@H](C)CO)C(=O)c2ccccc2-c2ccccc2CO[C@@H]1CN(C)Cc1ccccc1 returned CD40 NFkB inh 15.
Screening CO[C@@H]1CN(C)C(=O)c2ccc(NC(=O)c3nc4ccccc4s3)cc2OC[C@H](C)N(Cc2cccnc2)C[C@@H]1C returned CD40 NFkB inh 14[25 µM].
For CC(=O)N(C)C[C@H]1Oc2ccc(N)cc2C(=O)N(C)C[C@H]1C the results were CD40 NFkB inh -1.
`C/C=C/c1ccc([C@@H]2[C@@H](CO)N(C(=O)C3CCC3)[C@H]2CN(CC)C(=O)CC)cc1` gave CD40 NFkB inh 5[25 µM].
Screening N#C[C@H]1[C@H](c2ccccc2)[C@@H](CO)N1C(=O)Cc1ccccn1 returned CD40 NFkB inh 1.
For C[C@@H]1CN(C)C(=O)c2cc(N(C)C)ccc2O[C@H]1CN(C)C the results were CD40 NFkB inh 7.
C[C@@H]1CN([C@H](C)CO)C(=O)CCCn2nncc2CO[C@@H]1CN(C)Cc1ccc2c(c1)OCCO2 was read as CD40 NFkB inh 3.
O=C(C1CCOCC1)N1CC(=O)N2[C@H](C1)[C@@H](c1ccc(C#CCc3ccccc3)cc1)[C@@H]2CO was read as CD40 NFkB inh 58*[25 µM].
`COc1cccc(/C=N/NC(=O)CCn2nnc3ccccc32)c1` gave CD40 NFkB inh -14.
